Results taken from PubChem BioAssay AID1159580 (chemical genetic matrix, 2015).
About 2,000 (36%) of roughly 5,500 compounds were called active. Not shown: some 18% with an inconclusive outcome. Cut-off read from the data, not from the text of the source: active = normalized growth mostly below about 0.91 (no sharp cut-off); inconclusive = no clear call, values can overlap the other calls; inactive = mostly above about 0.92. Some of the results follow.

Assay: chemical genetic growth profiling, strain panel (AID 1159580);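 note: tested at 20 µM; growth read once vehicle control cultures reached saturation at 30 °C; 1 = growth at the plate median or of vehicle wells; lower values mean less growth of the strain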
Conditions: S. cerevisiae deletion strains, growth OD

Measured: normalized growth

FC(F)(F)c1ccccc1-n1ccnc1
inactive: locus YAL021C, strain ccr4, hits give low values 0.971 | locus YAL026C, strain drs2, hits give low values 1.02 | locus YAL030W, strain snc1, hits give low values 1.01 | locus YAL040C, strain CLN3, hits give low values 1.01 | locus YBL061C, strain skt5, hits give low values 1.01 | locus YBR009C, strain hhf1, hits give low values 1.08 | locus YBR023C, strain chs3, hits give low values 1 | locus YBR171W, strain sec66, hits give low values 0.966 | locus YBR231C, strain swc5, hits give low values 1 | locus YBR279W, strain paf1, hits give low values 1 | locus YCL011C, strain gbp2, hits give low values 0.998 | locus YCL016C, strain dcc1, hits give low values 1.01 | locus YCL061C, strain MRC1 (second series), hits give low values 1 | locus YCL061C, strain MRC1, hits give low values 1 | locus YCL069W, strain vba3, hits give low values 0.999 | locus YCR088W, strain abp1, hits give low values 0.986 | locus YDL005C, strain med2, hits give low values 0.992 | locus YDL040C, strain nat1, hits give low values 1 | locus YDR001C, strain nth1, hits give low values 0.988 | locus YDR069C, strain doa4, hits give low values 0.999 | locus YDR137W, strain rgp1, hits give low values 0.949 | locus YDR159W, strain sac3, hits give low values 1.04 | locus YDR195W, strain ref2 1.03 | locus YDR297W, strain sur2, hits give low values 0.995 | locus YDR334W, strain swr1, hits give low values 0.963 | locus YDR335W, strain msn5, hits give low values 0.988 | locus YDR363W, strain ESC2, hits give low values 1.02 | locus YDR392W, strain spt3, hits give low values 0.993 | locus YEL003W, strain gim4, hits give low values 0.987 | locus YEL037C, strain rad23, hits give low values 1 | locus YEL061C, strain CIN8 (second series), hits give low values 0.995 | locus YER002W, strain NOP16, hits give low values 0.991 | locus YER015W, strain faa2, hits give low values 1 | locus YER016W, strain bim1, hits give low values 1.01 | locus YER111C, strain swi4, hits give low values 0.999 | locus YER155C, strain BEM2 (second series), hits give low values 1.04 | locus YFR010W, strain ubp6, hits give low values 1 | locus YGL167C, strain pmr1, hits give low values 1.01 | locus YGL173C, strain kem1, hits give low values 1.01 | locus YGL227W, strain vid30, hits give low values 1.02 | locus YGL240W, strain doc1, hits give low values 1.06 | locus YGL253W, strain hxk2, hits give low values 1 | locus YHR013C, strain ard1, hits give low values 0.998 | locus YHR027C, strain rpn1, hits give low values 0.99 | locus YHR030C, strain SLT2, hits give low values 0.993 | locus YHR079C, strain IRE1, hits give low values 1.01 | locus YHR142W, strain chs7, hits give low values 0.935 | locus YJL092W, strain hpr5, hits give low values 0.975 | locus YJL095W, strain BCK1 (second series), hits give low values 0.994 | locus YJL095W, strain BCK1, hits give low values 1 | locus YJL115W, strain asf1, hits give low values 0.983 | locus YJL129C, strain trk1, hits give low values 0.974 | locus YJL154C, strain vps35, hits give low values 1 | locus YJL164C, strain tpk1, hits give low values 0.978 | locus YJL166W, strain qcr8, hits give low values 1.01 | locus YJL187C, strain SWE1, hits give low values 1 | locus YJR066W, strain TOR1, hits give low values 0.936 | locus YKL160W, strain elf1, hits give low values 0.971 | locus YKR026C, strain gcn3, hits give low values 0.993 | locus YKR091W, strain srl3, hits give low values 1 | locus YLL001W, strain dnm1, hits give low values 1 | locus YLL026W, hits give low values 1 | locus YLL041C, strain sdh2, hits give low values 0.994 | locus YLR027C, strain aat2, hits give low values 0.99 | locus YLR113W, strain HOG1, hits give low values 1.05 | locus YLR221C, strain rsa3, hits give low values 0.985 | locus YLR258W, strain gsy2, hits give low values 1.03 | locus YLR262C, strain YPT6 (second series), hits give low values 0.923 | locus YLR320W, strain mms22, hits give low values 1 | locus YLR342W, strain FKS1, hits give low values 1 | locus YLR357W, strain rsc2, hits give low values 1.02 | locus YLR370C, strain arc18, hits give low values 1 | locus YLR384C, strain iki3, hits give low values 0.995 | locus YML120C, strain ndi1, hits give low values 0.979 | locus YMR058W, strain fet3, hits give low values 0.98 | locus YMR125W, strain sto1, hits give low values 1.02 | locus YMR129W, hits give low values 0.992 | locus YMR205C, strain PFK2, hits give low values 1.09 | locus YMR231W, strain pep5, hits give low values 1.02 | locus YMR307W, strain GAS1, hits give low values 1.02 | locus YNL071W, strain lat1, hits give low values 0.992 | locus YNL175C, strain NOP13, hits give low values 0.976 | locus YNL183C, strain NPR1, hits give low values 0.925 | locus YNL197C, strain WHI3, hits give low values 0.977 | locus YNL209W, strain ssb2, hits give low values 1 | locus YNL224C, strain SQS1, hits give low values 0.995 | locus YNL248C, strain rpa49, hits give low values 0.936 | locus YNL322C, strain KRE1 (second series), hits give low values 1.01 | locus YNL322C, strain KRE1, hits give low values 0.996 | locus YNR049C, strain mso1, hits give low values 0.995 | locus YOR001W, strain rrp6, hits give low values 0.949 | locus YOR070C, strain gyp1, hits give low values 1 | locus YOR080W, strain dia2, hits give low values 1 | locus YOR083W, strain WHI5 (second series), hits give low values 0.948 | locus YOR083W, strain WHI5, hits give low values 0.944 | locus YOR106W, strain vam3, hits give low values 0.951 | locus YOR231W, strain MKK1, hits give low values 0.981 | locus YOR265W, strain rbl2, hits give low values 0.991 | locus YOR270C, strain vph1, hits give low values 0.946 | locus YOR290C, strain snf2, hits give low values 0.939 | locus YPL051W, strain arl3, hits give low values 0.98 | locus YPL078C, strain atp4, hits give low values 0.931 | locus YPL106C, strain sse1, hits give low values 1.02 | locus YPL240C, strain hsp82, hits give low values 0.975 | locus YPL241C, strain CIN2, hits give low values 0.998 | locus YPL256C, strain CLN2, hits give low values 1.03
